{
  "source": "the supplement of paper PMC11732987",
  "about": "“Enantioselective OTUD7B fragment discovery through chemoproteomics screening and high-throughput optimisation” (Communications Chemistry, 2025)",
  "experiment_in_all_cases": "log2 ratio of Biotin-Ahx-Ub-VS probe labelling (fragment/DMSO); higher = less target engagement (more negative = stronger competition), active = hit call of the paper (q ≤ 0.05, log2 ratio ≤ -1)",
  "settings_in_all_cases": "compound concentration: 200 uM; treatment time: 3 h",
  "key": {"ALG13": {"molecular_target": "T1, ALG13 (UniProt Q9NP73)", "T1 sequence (whole entry)": "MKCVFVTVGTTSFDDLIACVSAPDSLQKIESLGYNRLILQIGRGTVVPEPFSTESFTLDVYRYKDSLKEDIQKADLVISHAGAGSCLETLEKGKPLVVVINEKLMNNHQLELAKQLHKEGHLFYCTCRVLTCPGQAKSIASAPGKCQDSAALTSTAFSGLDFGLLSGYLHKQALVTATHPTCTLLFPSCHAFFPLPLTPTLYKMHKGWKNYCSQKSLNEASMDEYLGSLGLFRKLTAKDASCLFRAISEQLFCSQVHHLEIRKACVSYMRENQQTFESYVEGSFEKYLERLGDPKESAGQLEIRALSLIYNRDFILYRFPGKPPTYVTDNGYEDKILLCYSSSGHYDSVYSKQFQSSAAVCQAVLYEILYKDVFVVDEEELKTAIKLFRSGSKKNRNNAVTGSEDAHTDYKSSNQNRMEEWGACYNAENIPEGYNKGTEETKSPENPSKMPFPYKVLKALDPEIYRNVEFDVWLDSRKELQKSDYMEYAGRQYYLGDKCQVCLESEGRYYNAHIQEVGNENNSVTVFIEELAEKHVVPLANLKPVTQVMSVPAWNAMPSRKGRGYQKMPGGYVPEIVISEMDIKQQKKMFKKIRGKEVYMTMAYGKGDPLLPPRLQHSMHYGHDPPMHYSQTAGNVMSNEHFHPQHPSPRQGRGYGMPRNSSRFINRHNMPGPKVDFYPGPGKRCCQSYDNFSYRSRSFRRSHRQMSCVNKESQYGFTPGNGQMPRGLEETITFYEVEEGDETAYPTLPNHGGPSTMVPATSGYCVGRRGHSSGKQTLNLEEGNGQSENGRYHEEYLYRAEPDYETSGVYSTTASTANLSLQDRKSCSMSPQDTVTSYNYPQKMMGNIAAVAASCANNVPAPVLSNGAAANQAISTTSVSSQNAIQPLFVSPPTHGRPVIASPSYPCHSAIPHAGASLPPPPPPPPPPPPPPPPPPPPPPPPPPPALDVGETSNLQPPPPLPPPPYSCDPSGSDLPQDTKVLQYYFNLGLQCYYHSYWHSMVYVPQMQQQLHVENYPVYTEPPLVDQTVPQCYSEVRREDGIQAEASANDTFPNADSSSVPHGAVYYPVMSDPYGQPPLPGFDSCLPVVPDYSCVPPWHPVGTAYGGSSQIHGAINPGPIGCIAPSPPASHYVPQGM", "in_short": "(§1)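 Triplicate samples of HEK293T lysate, 495 µg each, received fragment at 200 µM or vehicle for 3 h, followed by Biotin-Ahx-Ub-VS (0.5 µM final) for 1 h. After NeutrAvidin enrichment of labelled DUBs and LysC/trypsin digestion, peptides were run by diaPASEF LC-MS/MS. The values are average log2 fragment/vehicle ratios from global-median-normalised Spectronaut label-free quantities, tested by unpaired t-test on proteins having ≥2 unique peptides.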"}, "ATXN3": {"molecular_target": "ATXN3 (UniProt P54252)", "sequence (P54252 whole entry)": "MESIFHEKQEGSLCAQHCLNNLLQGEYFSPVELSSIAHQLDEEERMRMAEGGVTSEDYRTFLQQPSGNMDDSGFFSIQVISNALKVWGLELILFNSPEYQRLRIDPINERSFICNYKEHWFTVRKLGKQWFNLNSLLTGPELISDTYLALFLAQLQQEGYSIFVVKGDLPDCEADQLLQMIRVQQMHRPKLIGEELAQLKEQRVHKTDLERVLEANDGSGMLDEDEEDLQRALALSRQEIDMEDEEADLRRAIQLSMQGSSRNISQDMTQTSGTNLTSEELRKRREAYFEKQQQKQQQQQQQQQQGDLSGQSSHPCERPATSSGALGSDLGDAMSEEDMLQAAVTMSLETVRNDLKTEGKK", "in_short": "as §1"}, "BAP1": {"molecular_target": "T2, BAP1 (UniProt Q92560)", "T2 sequence (whole entry)": "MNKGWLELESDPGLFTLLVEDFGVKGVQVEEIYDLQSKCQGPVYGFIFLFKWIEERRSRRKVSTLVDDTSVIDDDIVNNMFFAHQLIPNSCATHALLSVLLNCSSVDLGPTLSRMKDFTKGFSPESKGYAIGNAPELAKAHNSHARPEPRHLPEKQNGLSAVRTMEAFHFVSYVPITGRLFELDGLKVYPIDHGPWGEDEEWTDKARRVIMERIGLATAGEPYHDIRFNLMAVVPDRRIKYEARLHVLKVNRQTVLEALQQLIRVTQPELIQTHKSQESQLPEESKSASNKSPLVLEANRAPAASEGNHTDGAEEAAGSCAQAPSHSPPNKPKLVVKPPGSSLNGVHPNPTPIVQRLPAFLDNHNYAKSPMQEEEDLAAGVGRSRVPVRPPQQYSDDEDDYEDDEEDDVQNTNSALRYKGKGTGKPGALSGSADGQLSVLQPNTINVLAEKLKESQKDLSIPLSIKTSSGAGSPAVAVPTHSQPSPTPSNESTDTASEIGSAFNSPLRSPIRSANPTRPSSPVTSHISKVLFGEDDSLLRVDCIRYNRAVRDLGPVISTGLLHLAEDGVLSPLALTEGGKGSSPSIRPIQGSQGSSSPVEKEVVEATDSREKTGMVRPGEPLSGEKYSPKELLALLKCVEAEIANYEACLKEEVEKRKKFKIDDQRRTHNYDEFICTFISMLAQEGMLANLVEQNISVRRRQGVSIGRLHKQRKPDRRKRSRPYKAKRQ", "in_short": "as §1"}, "EIF3F": {"molecular_target": "EIF3F (UniProt O00303)", "sequence (O00303 whole entry)": "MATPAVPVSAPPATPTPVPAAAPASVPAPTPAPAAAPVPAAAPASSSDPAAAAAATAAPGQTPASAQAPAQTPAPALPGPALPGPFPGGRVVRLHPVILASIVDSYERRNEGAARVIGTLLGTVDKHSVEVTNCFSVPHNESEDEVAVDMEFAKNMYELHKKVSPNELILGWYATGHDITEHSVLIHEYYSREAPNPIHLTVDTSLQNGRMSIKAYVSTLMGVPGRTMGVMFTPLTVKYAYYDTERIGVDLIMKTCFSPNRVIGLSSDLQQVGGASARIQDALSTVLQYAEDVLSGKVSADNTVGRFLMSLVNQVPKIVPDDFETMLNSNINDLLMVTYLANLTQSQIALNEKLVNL", "in_short": "as §1"}, "EIF3H": {"molecular_target": "EIF3H (UniProt O15372)", "sequence (O15372 whole entry)": "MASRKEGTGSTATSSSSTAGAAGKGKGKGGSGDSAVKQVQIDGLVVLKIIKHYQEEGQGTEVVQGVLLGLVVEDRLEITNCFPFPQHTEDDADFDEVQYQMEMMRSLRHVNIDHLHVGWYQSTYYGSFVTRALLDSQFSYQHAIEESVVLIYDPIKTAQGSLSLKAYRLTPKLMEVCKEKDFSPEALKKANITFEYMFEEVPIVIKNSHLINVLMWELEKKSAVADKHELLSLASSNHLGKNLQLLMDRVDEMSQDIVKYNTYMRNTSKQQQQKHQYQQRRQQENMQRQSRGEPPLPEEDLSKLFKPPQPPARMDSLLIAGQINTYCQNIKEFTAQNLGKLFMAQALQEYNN", "in_short": "as §1"}, "FAM105A": {"molecular_target": "T3, FAM105A (UniProt Q9NUU6)", "T3 sequence (whole entry)": "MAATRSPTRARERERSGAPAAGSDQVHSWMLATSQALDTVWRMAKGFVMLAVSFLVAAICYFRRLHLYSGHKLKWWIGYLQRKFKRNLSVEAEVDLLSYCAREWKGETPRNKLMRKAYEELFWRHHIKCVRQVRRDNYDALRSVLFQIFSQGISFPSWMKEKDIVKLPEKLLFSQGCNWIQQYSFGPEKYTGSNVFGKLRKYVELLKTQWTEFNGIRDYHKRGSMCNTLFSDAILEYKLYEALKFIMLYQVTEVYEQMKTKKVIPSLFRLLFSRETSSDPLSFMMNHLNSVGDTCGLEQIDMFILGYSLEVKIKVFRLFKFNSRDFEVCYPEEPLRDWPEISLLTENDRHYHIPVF", "in_short": "as §1"}, "OTUB1": {"molecular_target": "OTUB1 (UniProt Q96FW1)", "sequence (Q96FW1 whole entry)": "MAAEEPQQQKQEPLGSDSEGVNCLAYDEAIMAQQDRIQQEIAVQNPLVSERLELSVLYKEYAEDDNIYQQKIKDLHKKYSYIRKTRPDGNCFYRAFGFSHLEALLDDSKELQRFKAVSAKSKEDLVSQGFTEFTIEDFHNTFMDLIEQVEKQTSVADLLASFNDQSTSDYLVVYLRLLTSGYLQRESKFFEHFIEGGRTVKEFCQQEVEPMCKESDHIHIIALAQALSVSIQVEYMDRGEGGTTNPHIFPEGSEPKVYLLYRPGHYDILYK", "in_short": "as §1"}, "OTUD4": {"molecular_target": "T4, OTUD4 (UniProt Q01804)", "T4 sequence (whole entry)": "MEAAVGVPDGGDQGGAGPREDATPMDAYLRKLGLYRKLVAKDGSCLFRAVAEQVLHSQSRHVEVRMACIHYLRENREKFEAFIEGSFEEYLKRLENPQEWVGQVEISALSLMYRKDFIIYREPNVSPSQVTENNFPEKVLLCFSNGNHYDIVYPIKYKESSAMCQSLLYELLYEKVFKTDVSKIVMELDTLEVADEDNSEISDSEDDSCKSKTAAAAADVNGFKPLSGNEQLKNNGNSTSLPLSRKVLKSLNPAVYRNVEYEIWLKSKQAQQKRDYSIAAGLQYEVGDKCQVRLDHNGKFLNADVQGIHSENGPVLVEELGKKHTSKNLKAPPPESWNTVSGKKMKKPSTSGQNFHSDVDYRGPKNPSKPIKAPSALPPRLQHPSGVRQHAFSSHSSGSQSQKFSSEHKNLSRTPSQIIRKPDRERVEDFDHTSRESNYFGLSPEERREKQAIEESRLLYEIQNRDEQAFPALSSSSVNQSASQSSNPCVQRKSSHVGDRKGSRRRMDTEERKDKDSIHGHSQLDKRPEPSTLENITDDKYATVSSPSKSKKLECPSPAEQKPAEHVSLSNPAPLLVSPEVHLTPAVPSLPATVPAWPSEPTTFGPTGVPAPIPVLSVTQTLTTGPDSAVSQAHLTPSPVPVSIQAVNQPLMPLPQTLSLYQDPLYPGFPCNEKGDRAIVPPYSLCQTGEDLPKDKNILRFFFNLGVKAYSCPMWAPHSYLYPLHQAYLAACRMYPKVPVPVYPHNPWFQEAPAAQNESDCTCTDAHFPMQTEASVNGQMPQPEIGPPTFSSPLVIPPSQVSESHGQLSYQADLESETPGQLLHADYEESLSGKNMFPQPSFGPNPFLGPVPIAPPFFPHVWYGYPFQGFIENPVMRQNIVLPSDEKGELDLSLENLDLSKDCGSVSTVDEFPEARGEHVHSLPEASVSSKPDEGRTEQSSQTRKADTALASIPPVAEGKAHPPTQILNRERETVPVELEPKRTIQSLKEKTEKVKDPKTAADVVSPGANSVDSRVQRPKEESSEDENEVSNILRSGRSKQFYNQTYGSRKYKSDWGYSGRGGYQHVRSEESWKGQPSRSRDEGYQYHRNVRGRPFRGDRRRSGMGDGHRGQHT", "in_short": "as §1"}, "OTUD5": {"molecular_target": "T5, OTUD5 (UniProt Q96G74)", "T5 sequence (whole entry)": "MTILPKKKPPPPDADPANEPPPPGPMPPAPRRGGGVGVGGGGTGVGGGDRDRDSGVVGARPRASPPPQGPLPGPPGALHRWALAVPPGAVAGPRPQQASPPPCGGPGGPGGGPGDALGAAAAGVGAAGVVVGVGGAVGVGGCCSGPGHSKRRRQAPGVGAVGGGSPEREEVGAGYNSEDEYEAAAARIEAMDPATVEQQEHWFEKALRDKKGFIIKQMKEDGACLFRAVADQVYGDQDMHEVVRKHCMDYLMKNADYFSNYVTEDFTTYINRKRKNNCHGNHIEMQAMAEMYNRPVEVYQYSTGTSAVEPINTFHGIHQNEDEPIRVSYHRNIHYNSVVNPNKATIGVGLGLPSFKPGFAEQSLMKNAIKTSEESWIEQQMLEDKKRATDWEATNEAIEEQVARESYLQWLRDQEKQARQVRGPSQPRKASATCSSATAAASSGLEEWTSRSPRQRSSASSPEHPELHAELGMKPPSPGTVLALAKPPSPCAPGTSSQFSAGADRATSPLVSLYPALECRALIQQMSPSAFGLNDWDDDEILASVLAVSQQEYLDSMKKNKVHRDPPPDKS", "in_short": "as §1"}},
  "note": "A number with no mark means an inactive call.",
  "data": [
    {"smiles": "C#Cc1cccc(NC(=O)CCl)c1", "values": [
      {"measurement": "log2 ratio of Biotin-Ahx-Ub-VS probe labelling", "setting": "ALG13", "result": -0.0771},
      {"measurement": "log2 ratio of Biotin-Ahx-Ub-VS probe labelling", "setting": "ATXN3", "result": -0.239},
      {"measurement": "log2 ratio of Biotin-Ahx-Ub-VS probe labelling", "setting": "BAP1", "result": "-3.08 (active)"},
      {"measurement": "log2 ratio of Biotin-Ahx-Ub-VS probe labelling", "setting": "EIF3F", "result": -0.206},
      {"measurement": "log2 ratio of Biotin-Ahx-Ub-VS probe labelling", "setting": "EIF3H", "result": 0.0977},
      {"measurement": "log2 ratio of Biotin-Ahx-Ub-VS probe labelling", "setting": "FAM105A", "result": 0.233},
      {"measurement": "log2 ratio of Biotin-Ahx-Ub-VS probe labelling", "setting": "OTUB1", "result": -0.135},
      {"measurement": "log2 ratio of Biotin-Ahx-Ub-VS probe labelling", "setting": "OTUD4", "result": -0.211},
      {"measurement": "log2 ratio of Biotin-Ahx-Ub-VS probe labelling", "setting": "OTUD5", "result": -0.288}
    ]}
  ]
}
